# Test results: PubChem BioAssay (NCI)
# This is part of a sample that, as a whole, favours compounds with a hit. Of some 79,000 tested, about 15% had one in any assay. Values without a mark were called inactive. The source made the active and inactive calls. Rule as the data show it: active = growth inhibition above about 70%; inactive = the rest.
# Columns and labels:
# [1] = NCI Yeast Anticancer Drug Screen. Data for the rad50 strain (AID 155);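 also: 0% = growth of vehicle-only cultures of the same strain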; settings: S. cerevisiae rad50 strain growth inhibition, stronger effect = higher value
# In short: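 Readout: growth inhibition relative to vehicle-treated cultures. Compound exposure was carried out in a genetically defined yeast strain deficient in DNA damage repair.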
# [2] = NCI Yeast Anticancer Drug Screen. Data for the mec2-1 strain (AID 157); settings: S. cerevisiae mec2-1 strain, stronger effect = higher value
# In short: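 Each compound was tested on mec2-1 yeast, a strain altered in DNA damage repair or cell cycle control. Growth inhibition is reported relative to vehicle.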
# [3] = NCI Yeast Anticancer Drug Screen. Data for the sgs1 mgt1 strain (AID 161);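 also: 0% = growth of cultures given vehicle only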; settings: S. cerevisiae sgs1 mgt1 strain, stronger effect = higher value
# In short: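 Inhibition of yeast growth, normalised to vehicle-treated controls, is reported for a strain bearing genetic alterations in DNA damage repair.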
# [4] = NCI Yeast Anticancer Drug Screen. Data for the cln2 rad14 strain (AID 165);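 also: 0% = growth equal to vehicle treated cultures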; settings: S. cerevisiae cln2 rad14 strain, stronger effect = higher value
# In short: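 Test compounds were added to cln2 rad14 yeast cultures; inhibition of growth was then determined by comparison with vehicle treatment.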
# [5] = NCI Yeast Anticancer Drug Screen. Data for the bub3 strain (AID 167); settings: S. cerevisiae bub3 mutant strain, stronger effect = higher value
# In short: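 Readout: yeast growth inhibition, expressed relative to vehicle-only wells. The test organism is a mutant strain from a panel with lesions in DNA repair or checkpoint genes.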
# [6] = NCI Yeast Anticancer Drug Screen. Data for the mlh1 rad18 strain (AID 175); settings: S. cerevisiae mlh1 rad18 strain growth inhibition, stronger effect = higher value
# In short: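 Inhibition values reflect reduced growth of mutant yeast versus vehicle-treated controls following compound exposure; the mutations affect DNA damage repair.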
# [7] = at 5.0 µM (retest, dose inferred, filed as 0.5)
# [8] = at 50.0 µM (retest, dose inferred, filed as 5.0)
SMILES,"growth inhibition [1, 7]","growth inhibition [1, 8]",growth inhibition ([1]; at 50.0 µM),"growth inhibition [2, 7]","growth inhibition [2, 8]",growth inhibition ([2]; at 50.0 µM),"growth inhibition [3, 7]","growth inhibition [3, 8]",growth inhibition ([3]; at 50.0 µM),"growth inhibition [4, 7]","growth inhibition [4, 8]",growth inhibition ([4]; at 50.0 µM),"growth inhibition [5, 7]","growth inhibition [5, 8]",growth inhibition ([5]; at 50.0 µM),"growth inhibition [6, 7]","growth inhibition [6, 8]",growth inhibition ([6]; at 50.0 µM)
CC(SC1=CC(=O)c2c(O)ccc(O)c2C1=O)C(=O)O (stereo not given),9%,-19%,22.6%,-4%,-2%,11.8%,19%,5%,19.9%,-5%,-6%,-27.6%,-6%,-5%,4%,-5%,-6%,25.1%
O=C(O)C(=O)Cc1ccccc1[N+](=O)[O-],-3%,36%,75.4% (active),1%,1%,4.9%,-3%,28%,68.3%,1%,3%,-18.6%,-10%,10%,20.5%,-2%,24%,68.2%
O=C1c2cc([N+](=O)[O-])cc3cc([N+](=O)[O-])cc(c23)C(=O)N1CCCNCCNCCCN1C(=O)c2cc([N+](=O)[O-])cc3cc([N+](=O)[O-])cc(c23)C1=O,85% (active),93% (active),61%,32%,96% (active),77.4% (active),93% (active),94% (active),80.9% (active),22%,92% (active),83% (active),9%,95% (active),83.7% (active),66%,91% (active),77.3% (active)
O=C(NC1CCN(Cc2ccccc2)CC1)c1ccc(I)cc1,40%,59%,68%,46%,62%,49.7%,52%,87% (active),74.6% (active),81% (active),88% (active),77.2% (active),60%,49%,74.3% (active),53%,78% (active),76.8% (active)
CN(C)C=Nc1ccc2nonc2c1,15%,24%,10.2%,-15%,-7%,-3.55%,12%,16%,3.4%,19%,23%,7.8%,15%,13%,4.1%,8%,10%,0.9%
OCCc1ccc(-n2cnc3c(Nc4ccc(Cl)cc4)ncnc32)cc1,-3%,95% (active),47.2%,-4%,95% (active),43%,-4%,91% (active),44.8%,-18%,94% (active),17.8%,7%,96% (active),83.8% (active),3%,95% (active),47%
COc1ccccc1NC(=O)c1ccccc1F,-154%,41%,-2.5%,-47%,-41%,10.7%,-61%,-17%,0.2%,-60%,-72%,4.65%,-70%,9%,-3.5%,-147%,-43%,-9.6%
CC(C)n1nnc2ccccc2c1=Nc1ccccc1,1%,85% (active),96.1% (active),-6%,95% (active),97% (active),-2%,89% (active),96.2% (active),6%,16%,91.3% (active),0%,63%,95.5% (active),16%,90% (active),96.5% (active)
CC(C)CCOC(=O)c1ccc(O)cc1.[Zn+2],5%,36%,76.1% (active),-1%,32%,65.6%,3%,29%,76.8% (active),2%,17%,37%,53%,86% (active),88.5% (active),3%,35%,84.2% (active)
CC(=O)N1c2ccccc2Sc2c1ccc1ccccc21,10%,94% (active),96% (active),5%,95% (active),96.8% (active),11%,94% (active),96.5% (active),1%,94% (active),95% (active),6%,93% (active),94.3% (active),2%,92% (active),96.7% (active)
